Screening results (PubChem)
Most compounds without a hit are left out; they make up all but 11% or so of the library.
ALDH1A1 block = inhibitors of human aldehyde dehydrogenase 1A1 | Purified ALDH1A1, NADH fluorescence, propionaldehyde substrate | Potency, µM (series often up to 75.3 µM), without a hit: top-dose activity, negative = inhibition, hits mostly inhibitors | 220,000 tested, 7.3% active | AID 1030;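 further: potency means the concentration at half of the fitted maximal effect; plate controls were no enzyme wells and a reference inhibitor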
PNC assembly inh = perinucleolar compartment assembly inhibition | PC3M PTB-GFP, PNC prevalence imaging, 16 h; hits give low values | activity change (PNC), negative = inhibition, % at 10 µM | 140,000 tested, 3.1% active | AID 2417;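 active means readout at or below -70, meaning at least 70% loss of cells showing the perinucleolar compartment, a nuclear body marking cancer cells; inconclusive means readout between -30 and a set limit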;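 further: plate controls were DMSO wells for no effect and camptothecin positive control wells for full effect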
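Read-out is percentage of cells bearing a perinucleolar compartment, from automated 20x imaging of fixed, Hoechst-stained PC3M PTB-GFP cells. Cells were seeded 4 h, then exposed 16 h to compound (23 nl of library stock) in duplicate plates.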
JMJD2E inh = inhibitors of human JMJD2E histone demethylase; B2RXH2; 230,000 tested, 1.6% active; Potency, µM (series often up to 57.1 µM), for inactives: top-dose activity change, negative = inhibition, usual class: inhibitors; JMJD2E catalytic domain, FDH-coupled NADH fluorescence (FDH is formaldehyde dehydrogenase);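 further: potency means the concentration at half of the fitted maximal effect; 0% = wells with enzyme and -100% = buffer wells without enzyme; nearly all actives have a fitted effect of over 50% in size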
HPGD inh = blocks human HPGD enzyme activity. purified HPGD, NADH fluorescence kinetic, PGE2 substrate. 150,000 tested, 4.3% active. AID 894. Potency, µM, for inactives: at the top dose activity change, negative = inhibition, most hits filed as inhibitors. P15428; further: potency means the concentration at half of the fitted maximal effect
Target sequence (P15428 whole entry, looked up): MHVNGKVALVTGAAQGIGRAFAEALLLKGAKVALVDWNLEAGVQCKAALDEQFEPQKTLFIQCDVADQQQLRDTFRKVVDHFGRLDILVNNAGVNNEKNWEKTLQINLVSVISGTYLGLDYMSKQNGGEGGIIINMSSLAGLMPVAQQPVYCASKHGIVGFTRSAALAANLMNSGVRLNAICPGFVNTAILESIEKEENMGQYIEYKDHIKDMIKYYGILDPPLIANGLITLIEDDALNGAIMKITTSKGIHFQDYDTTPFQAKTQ
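NADH formation kinetics: reaction with 30 uM PGE2 and 1 mM NAD+ (final), 20 nM enzyme, Tris-HCl pH 8 with Tween 20, after 15 min compound preincubation at room temperature. Fluorescence change, last versus first of five reads.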
Active calls of the source: *; ? = inconclusive; / = no result shown; ! = not active in a repeat; [ ] = dose if it differs, or a comment. Unless noted, the call rests on the fitted dose curve; in most records, active means well fitted inhibition curve with a large enough effect (not every such curve was filed as active); inconclusive means small, poorly fitted or top-dose-only effect, or another doubt; inactive means no such curve, though single readings can be large or run the other way. Unless noted, on the % scale 0 is the no-effect control and ±100 the full control effect.

SMILES	ALDH1A1 block	PNC assembly inh	JMJD2E inh	HPGD inh
Nc1nc(CN2CCN(C(=O)c3ccco3)CC2)nc(Nc2cccc(Cl)c2)n1	?	/	7.6%	/
CC1CCCN(C(=O)CSc2nc3ccccc3o2)C1 (stereo not given)	-4.0%	24.6	-2.9%	12.6µM*
COc1cc(C(=O)Nc2ccccc2N2CCN(S(C)(=O)=O)CC2)cc(OC)c1OC	-10.1%	5.2	-4.9%	-11.3%
O=C(COC(=O)C1=COCCO1)NCc1ccc(Cl)cc1	9.9%	/	1.3%	/
COCCNC(=O)[C@H](C)[C@H]1C[C@]1(C)[C@H](NC(=O)OCc1ccccc1)c1ccccc1	28.2µM*!	-2.0	-8.1%	-23.7%
C/C(=N\NS(=O)(=O)c1ccc([N+](=O)[O-])cc1)c1cccs1	0.6%	/	-2.1%	/
Cc1nnc(Sc2cc(NCCCO)c([N+](=O)[O-])c3nonc23)s1	?	/	-3.1%	/
CC(C)CC(=O)NCc1ccc(F)cc1	-5.5%	51.2	1.2%	15.8µM*
C=CCOc1ccc(C(=O)N(Cc2ccc(N(C)C)cc2)C2CCS(=O)(=O)C2)cc1 (stereo not given)	10µM*	32.6	-13.8%	-15.0%
CCn1c(SCC(=O)c2ccc3c(c2)OCCO3)nnc1-c1ccco1	?	-85.7*	-0.5%	?
O=C(NCc1ccco1)c1cccnc1-c1nc2ccccc2s1	8.91µM*	-10.9	?	15.8µM*
O=C(Oc1ccc2c(=O)c(Cl)coc2c1)c1cccnc1	20µM*	-26.2	?	-21.4%
COc1cc2c(cc1OC)C(/C=C/c1ccc(OC)c(OC)c1OC)=NCC2	7.7%	/	?	-15.9%
CNc1ccc(Br)cc(C(=O)/C=C/c2cccc(OC)c2OC)c1=O	15.8µM*	-22.2	28.2µM*	14.1µM*
CCCCC/C=C\C[C@@H](O)/C=C/C=C/C=C\[C@@H](O)CCCC(=O)O	-0.9%	/	-8.1%	-18.6%
N#C/C(=C1/CCCCCN1)c1nc2ccccc2[nH]1	8.91µM*	-17.7	-5.2%	-26.0%
O=C(/C(=C/O)N=Nc1ccc(Cl)cc1)c1ccncc1	10µM*	-11.3	-29.5%	-15.3%
CN(C(=O)N1CCN(S(=O)(=O)c2ccccc2)CC1)c1ccccc1	-7.5%	/	-1.0%	/
C[C@@H](C(=O)Nc1ccc2ccccc2c1)[C@@H]1C[C@@]1(C)[C@@H](NC(=O)c1cnccn1)c1ccccc1	15.3%	-20.0	1.4%	?
Clc1cc2c(c(CSC3=NCN(CC4CC4)CN3)c1)OCOC2	-6.4%[13.5 µM]	/	/	-5.1%
CC(=O)Oc1ccc2occ(C(=O)c3cccs3)c2c1	1.6%	6.1	-4.7%	-9.4%
O=C(NCc1ccco1)c1ccc(Oc2ccccc2)cc1	?	?	-0.5%	28.2µM*
COc1cccc(Cn2c(=O)c(-c3cc(F)cc(F)c3)nc3cnc(N4CCOCC4)nc32)c1	13.5%	/	/	/
O=C(CSc1nnc(-c2ccccc2Br)o1)N1CCN(C(=O)c2ccco2)CC1	8.91µM*	-0.6	-4.6%	28.2µM*
CC(NCc1ccc(F)cc1)C(=O)NC1CCCCC1 (stereo not given)	3.4%	/	-7.1%	/
SMILES	ALDH1A1 block	PNC assembly inh	JMJD2E inh	HPGD inh
CC(C)CNC(C(=O)Nc1ccc([N+](=O)[O-])cc1Br)c1ccccc1 (stereo not given)	3.55µM*	-18.0	-3.1%	-22.7%
COC(=O)c1cn(Cc2ccccn2)c(=O)c2ccccc12	1.7%	/	-6.6%	/
COc1ccc(CCNC(=O)C2CCN(S(C)(=O)=O)CC2)cc1OC	9.5%	-10.0	-2.7%	-0.4%
O=C(NC(=S)NCCO)c1sc2ccccc2c1Cl	?	/	-7.6%	/
O=C(N/N=C/c1ccc(N2CCCC2)c([N+](=O)[O-])c1)c1cccnc1	0.282µM*	/	-0.4%	/
O=C(NCc1ccccc1Cl)C1CCC(CNc2c(N3CCOCC3)c(=O)c2=O)CC1 (stereo not given)	/	/	2.5%	/
Cc1nn(-c2ccccc2)c(N2CCCC2)c1/C=N/NC(=O)c1cc(-c2cccs2)nc2ccccc12	7.1%	10.7	-23.9%	-7.2%
CCOC(=O)O[C@@H](C)OC(=O)[C@@H]1N2C(=O)[C@@H](NC(=O)[C@@H](N)c3ccccc3)[C@H]2SC1(C)C	9.8%[20.9 µM]	/	-2.0%[25.5 µM]	-9.1%
CCC(=O)Nc1ccc(C(=O)NNC(=O)COc2cc(C)ccc2C)cc1	-0.1%	23.0	?	-11.7%
CC1(OC(=O)c2cccs2)C(=O)C=C2C=C3CCCN3C=C2C1=O (stereo not given)	1.6%[13.5 µM]	/	5.62µM*	-7.8%
NC(=S)Cc1nc(-c2ccc(Cl)cc2)cs1	2µM*	/	-19.3%	/
COc1ccccc1C(=O)NC(=S)N1CCc2ccccc21	14.1µM*	/	-14.8%	/
